# Results filed as inconclusive are left out. Activity calls are given as the source filed them. The call rests on the fitted dose curve; in most records, active means well fitted cell-killing curve with a large enough effect; inconclusive means small, poorly fitted or top-dose-only effect, or effect the other way; inactive means no such curve, though single readings can be large or run the other way.
# Assay: Quantitative High-Throughput drug screen in 47 multiple myeloma cell lines against the NCATS MIPE library collection: PCM6_Riken cell viability assay (AID 1919870); further: nearly all actives have a fitted effect of over 30% in size
# Settings: CellTiter-Glo ATP, 48 h; series mostly up to 45.8 µM
# Source text: PI: Beverly A. Mock Ph.D.
# Laboratory of Cancer Biology and Genetics,
# Center for Cancer Research, National Cancer Institute,
# National Institute of Health, Bethesda, Maryland
# Drug resistance and disease progression are common in multiple myeloma (MM) patients, underscoring the need for new therapeutic combinations. […] We hypothesized that effective combinations would reduce MYC expression and enhance p16 activity. […] These preclinical data identify potentially useful drug combinations for evaluation in drug-resistant MM and reveal potential mechanisms of combined drug sensitivity.
# Described herein is the primary MIPE qHTS used to cherrypick compounds. Validated compounds were then further tested for potential synergistic activiy.
# [1] Peat TJ, Gaikwad SM, Dubois W, Gyabaah-Kessie N, Zhang S, Gorjifard S, Phyo Z, Andres M, Hughitt VK, Simpson RM, Miller MA, Girvin AT, Taylor A, Williams D, D'Antonio N, Zhang Y, Rajagopalan A, Flietner E, Wilson K, Zhang X, Shinn P, Klumpp-Thomas C, McKnight C, Itkin Z, Chen L, Kazandijian D, Zhang J, Michalowski AM, Simmons JK, Keats J, Thomas CJ, Mock BA. Drug combinations identified by high-throughput screening promote cell cycle transition and upregulate Smad pathways in myeloma. Cancer Lett. 2023 Aug 1;568:216284. doi: 10.1016/j.canlet.2023.216284. Epub 2023 Jun 24. PMID: 37356470; PMCID: PMC10408729.
# SEQUENCE No. (e.g., 1, 2, 3, etc.); […] (e.g., Cells, Incubation, Reagent, etc.); VALUE and DESCRIPTION.
# 1; Cells; 5 uL; white, solid bottom 1536-well Greiner assay plate.
# 2; Compounds; 23 nL; Kalypsis pin tool (Wako USA) equipped with a 1536-well pin head to transfer to the assay plates.
# 3; Incubation; 48 hours; 37C incubation.
# 4; Reagent;5uL; CellTiter Glo (Promega).
# 5; Detector; 425V; Luminescence; Viewlux PerkinElmer.
# NOTES (numbers refer to Sequence numbers above)
# 1. The cell-based screening methods employed in this study were like those previously published. Briefly, the corresponding myeloma cell lines were screened in 1,536-well plates with 500 cells, 5-uL per well for inhibition of cell viability (assessed by measuring ATP levels with CellTiterGlo).
# 2. NCATS MIPE 4.0 library of approved and investigational drugs were added using the Kalypsis pin tool. Wells treated with DMSO only for 100% viability and media only for 0% viability were used as controls.
# 3. The assay plates were covered and incubated for 48 hours in a 37C, 5% CO2 incubator with controlled humidity.
# 4. After 48 hours, CellTilter-GloTM luminescent substrate mix (Promega) reagent was added to the assay plate and plates we incubated for 5 min at room temperature.
# 5. Signal was measured as median relative luminescence units on a ViewLux (PerkinElmer) multiplate reader.
# [1] Heske CM, Davis MI, Baumgart JT, Wilson K, Gormally MV, Chen L, Zhang X, Ceribelli M, Duveau DY, Guha R, Ferrer M, Arnaldez FI, Ji J, Tran HL, Zhang Y, Mendoza A, Helman LJ, Thomas CJ. Matrix Screen Identifies Synergistic Combination of PARP Inhibitors and Nicotinamide Phosphoribosyltransferase (NAMPT) Inhibitors in Ewing Sarcoma. Clin Cancer Res. 2017 Dec 1;23(23):7301-7311. doi: 10.1158/1078-0432.CCR-17-1121. Epub 2017 Sep 12. PMID: 28899971; PMCID: PMC6636827.
# Potency means the concentration at half of the fitted maximal effect.
row,SMILES,Potency
1,Clc1ccc(COC(Cn2ccnc2)c2ccc(Cl)cc2Cl)cc1 (stereo not given),20.9 µM (active)
2,Cc1[nH]c(C=C2C(=O)Nc3ccc(S(=O)(=O)Cc4c(Cl)cccc4Cl)cc32)c(C)c1C(=O)N1CCC[C@H]1CN1CCCC1,7.43 µM (active)
3,COc1cc2nc(-c3ccc(N4CCN(C)CC4)cc3)nc(NCCN3CCOCC3)c2cc1OC,0.166 µM (active)
4,CC(=O)Oc1cc2c(s1)CCN(C(C(=O)C1CC1)c1ccccc1F)C2 (stereo not given),1.48 µM (active)
5,CNC1CCC(N(Cc2cccc(-c3ccncc3)c2)C(=O)c2sc3c(F)ccc(F)c3c2Cl)CC1 (stereo not given),14.8 µM (active)
6,COc1cc2ncnc(-n3nc(-c4ccccn4)nc3N)c2cc1OC,4.69 µM (active)
7,CCCCCN(C)CCC(O)(P(=O)(O)O)P(=O)(O)O,inactive
8,Nc1ncnc2c1ncn2[C@@H]1O[C@H](CO)C[C@@H]1O,inactive
9,O=C(CCN1CCN(C(=O)OCc2cc(Cl)cc(Cl)c2)CC1)c1ccc2[nH]c(=O)oc2c1,inactive
10,CN1[C@@H]2CCC[C@@H]1CC(NC(=O)c1nn(C)c3ccccc13)C2 (stereo not given in full),inactive
11,O=C1C[C@@H](c2ccc(O)cc2)Oc2cc(O)cc(O)c21,inactive
12,CCC(=O)NC[C@H](Cc1ccc(OCCc2nc(-c3ccccc3)oc2C)cc1)NC(C)=CC(=O)c1ccc(C(F)(F)F)cc1,inactive
13,CC1(C)CCC[C@@]2(C)[C@@H]1CC[C@@]1(C)OC(=O)C[C@H]21,inactive
14,C[C@@H]1CCN(C(=O)CC#N)C[C@H]1N(C)c1ncnc2[nH]ccc12,inactive
15,O=c1cc(-c2cccc3c2Sc2ccccc2S3)oc(N2CCOCC2)c1,14.8 µM (active)
16,CNC(=O)c1ccccc1Sc1ccc2c(C=Cc3ccccn3)n[nH]c2c1,7.43 µM (active)
17,O=C(NCc1ccccc1)c1csc(Nc2ccncn2)n1,8.33 µM (active)
18,CCn1cc(C(=O)O)c(=O)c2ccc(C)nc21,inactive
19,CCOC(=O)C1=C(N)Oc2ccc(Br)cc2C1C(C#N)C(=O)OCC (stereo not given),16.6 µM (active)
20,O=c1cc(N2CCOCC2)oc2c(-c3cccc4c3sc3ccccc34)cccc12,8.33 µM (active)

row,SMILES,Potency
1,CC1(C)O[C@H]2C[C@@H]3[C@H]4CCC5=CC(=O)C=C[C@]5(C)[C@@]4(F)[C@@H](O)C[C@]3(C)[C@]2(C(=O)CO)O1,0.059 µM (active)
2,Clc1ccc(C(c2ccc(Cl)cc2)n2cc[n+](CC(OCc3ccc(Cl)cc3Cl)c3ccc(Cl)cc3Cl)c2)cc1 (stereo not given),6.62 µM (active)
3,Nc1ncnc2ccccc12,20.9 µM (active)
4,COc1ccc(C2CC(c3ccccc3)=NN2c2ccc(S(N)(=O)=O)cc2)cc1 (stereo not given),26.4 µM (active)
5,O=C(O)c1ccc(-c2cc3cccnc3c(-c3ccc4nonc4c3)n2)cc1,29.6 µM (active)
6,NC(=O)c1cnc(-c2ccc(C3(N)CCC3)cc2)c(-c2ccccc2)c1,1.32 µM (active)
7,O=c1c(-c2ccc(O)cc2)coc2cc(OC3O[C@H](CO)[C@H](O)[C@H](O)[C@H]3O)cc(O)c12 (stereo not given in full),2.64 µM (active)
8,O=C(O)c1ccccc1C(=O)Nc1ccc(-c2ccccc2)cc1,inactive
9,CO[C@H]1C=CC=C(C)C(=O)NC2=CC(=O)C(NCCN(C)C)=C(C[C@@H](C)C[C@H](OC)[C@@H](O)[C@@H](C)C=C(C)[C@@H]1OC(N)=O)C2=O,0.105 µM (active)
10,NS(=O)(=O)c1cccc2c1C(=O)c1cccc(O)c1C2=O,0.469 µM (active)
11,CN(C)Cc1cccc(N=C(c2ccccc2)c2c(O)[nH]c3cc(C(=O)N(C)C)ccc23)c1,10.5 µM (active)
12,O=C(Nc1ccccc1-c1cn2c(CN3CCNCC3)csc2n1)c1cnc2ccccc2n1,10.5 µM (active)
13,CC(C)n1cnc2c(NCCCCCCNC(=O)OC(C)(C)C)nc(NCCO)nc21,16.6 µM (active)
14,CCc1ccc(OCc2ccccc2C(=O)Nc2ccc3nc(C)cc(N)c3c2)cc1,1.18 µM (active)
15,C=C1C(=O)[C@@]23C(CC[C@@H]1[C@H]2O)[C@@]12CO[C@]3(O)[C@@H](O)[C@@H]1C(C)(C)CC[C@@H]2O (stereo not given in full),1.66 µM (active)
16,O=C1Nc2ccc(Cl)cc2C(C#CC2CC2)(C(F)(F)F)O1 (stereo not given),23.5 µM (active)
17,Cc1nc(N)sc1-c1ccnc(Nc2ccc(N3CCOCC3)cc2)n1,6.62 µM (active)
18,NC(=O)c1ccc2nc(-c3ccc(Oc4ccc(Cl)cc4)cc3)[nH]c2c1,inactive
19,COCCOc1nc(-c2ccc(Cl)c(Cl)c2)n(-c2ccc(NC(=O)CCl)cc2)n1,16.6 µM (active)
20,CCOC(=O)O[C@]1(C(=O)OCCl)CC[C@@H]2[C@H]3CCC4=CC(=O)C=C[C@]4(C)[C@@H]3[C@@H](O)C[C@@]21C,inactive

# Reference: PubChem BioAssay (NCATS)
